BAZ2B block: inhibitors of human BAZ2B bromodomain. 4.4% of 360,000 active. Potency, µM (series often up to 114 µM), actives largely listed as inhibitors. Q9UIF8. AlphaScreen BAZ2B-H3K14Ac peptide displacement; further: nearly all actives have a fitted effect of over 60% in size
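Compounds, titrated to a top concentration of 110 uM, were incubated 30 min at room temperature with preformed BAZ2B/acetyl-K14 H3 peptide complex (50 nM each). Proximity signal was measured by AlphaScreen after 20 min with beads.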
JMJD2A Tudor inh: blocks the human JMJD2A Tudor domain. AlphaScreen JMJD2A-Tudor / H3K4me3 peptide binding. Potency, µM (doses to about 114 µM), usual class: inhibitors. 4.4% of 390,000 active; further: nearly all actives have a fitted effect of over 50% in size
Six1-Eya2 inh: blocks human Six1 binding to Eya2; Q15475+O00167; AlphaScreen GST-Six1/His-Eya2 binding, biochemical; active compounds read low; activity change, % (no concentration beside the values); 0.56% of 360,000 active; in the data active means activity change below about -65%; inconclusive means mostly about -30% to -63%
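Homogeneous AlphaScreen proximity assay pairing GST-Six1 with His-tagged Eya2 (added as 5X mix: 250 nM and 500 nM) in 50 mM Tris pH 8.0, 300 mM NaCl, 1 mM TCEP. Glutathione donor and nickel acceptor beads; 1 h, 37 °C, dark.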
HP1b binding inh: inhibitors of HP1-beta chromodomain binding to methylated histone tails. Potency, µM (doses to about 114 µM), hits mostly inhibitors. AID 540317. AlphaScreen HP1-beta / biotin-H3K9me3 peptide binding. 0.56% of 390,000 active. P83916; further: nearly all actives have a fitted effect of over 70% in size
Target sequence (P83916 whole entry, looked up): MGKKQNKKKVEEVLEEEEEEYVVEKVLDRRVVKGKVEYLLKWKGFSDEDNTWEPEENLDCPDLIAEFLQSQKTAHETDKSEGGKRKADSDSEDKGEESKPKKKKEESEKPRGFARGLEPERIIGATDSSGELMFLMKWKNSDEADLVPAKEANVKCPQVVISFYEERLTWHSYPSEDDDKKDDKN
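AlphaScreen: HP1-beta (50 nM) preformed 30 min with biotin-H3(1-18)K9me3 peptide (50 nM) in PBS pH 7.4, 0.01% Tween-20. Compound added for 30 min at RT, then streptavidin donor/nickel chelate acceptor beads (10 ug/mL) for 30 min.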
G9a block: blocks human histone lysine methyltransferase G9a | G9a H3K9 monomethylation, AlphaScreen, 2 h | Potency, µM (series often up to 102 µM), usual class: inhibitors | 8.8% of 350,000 active; further: nearly all actives have a fitted effect of over 75% in size
Target sequence (Q96KQ7 913-1193 limits assumed): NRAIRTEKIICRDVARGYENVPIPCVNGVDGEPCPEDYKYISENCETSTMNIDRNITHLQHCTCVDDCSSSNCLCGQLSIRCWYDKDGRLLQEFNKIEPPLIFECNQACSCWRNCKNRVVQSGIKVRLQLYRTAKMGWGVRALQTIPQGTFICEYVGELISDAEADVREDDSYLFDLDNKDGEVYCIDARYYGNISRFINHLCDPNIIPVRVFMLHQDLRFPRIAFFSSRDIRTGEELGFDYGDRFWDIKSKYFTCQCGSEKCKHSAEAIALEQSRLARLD
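G9a (20 nM) preincubated 15 min RT with compounds, then 500 nM biotinylated H3K9 peptide and 20 uM SAM added; 2 h RT reaction. Monomethyl-H3K9 product detected by AlphaScreen with anti-H3K9me1 antibody, streptavidin donor and anti-rabbit IgG acceptor beads.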
CtBP-E1A blk: CtBP/E1A binding inhibition | AlphaScreen GST-E1A/His-CtBP binding, 1536-well; active compounds read low | activity change, % (no concentration beside the values) | 0.49% of 340,000 active | AID 651724; in the data active means activity change below about -65%; inconclusive means mostly about -30% to -63%
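Homogeneous bead-based format: GST-tagged E1A captured on glutathione donor beads, His-tagged CtBP on nickel acceptor beads; compounds precede bead addition by 2 h at 37 °C.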
Hits are given with their value; 0 = inactive; ? = inconclusive; - = not tested or not shown; [ ] = remark or other dose. Rows were chosen to be rich in hits. Some 10% of all compounds tested hit in one or more screens of this group. Unless noted, the call rests on the fitted dose curve; in most records, active means well fitted inhibition curve with a large enough effect; inconclusive means small, poorly fitted or top-dose-only effect; inactive means no such curve, though single readings can be large or run the other way.

SMILES | BAZ2B block | JMJD2A Tudor inh | Six1-Eya2 inh | HP1b binding inh | G9a block | CtBP-E1A blk
Cc1ccc(S(=O)(=O)N2CN(Cc3ccco3)c3nc4ccccc4nc32)cc1 | 0 | ? | 0 | 0 | 31.6µM | 0
NS(=O)(=O)c1ccc(NC(=O)c2csnn2)cc1 | 0 | 89µM | - | ? | 22µM | -
Cc1ccc(CN2CCC(C)(Oc3ccc(Cl)cc3)C2)cc1 (centres undefined) | - | - | 0 | - | - | 0
Cc1cnc2c3c(cc(Cl)c2c1)-c1ccccc1S(=O)(=O)N3 | - | 20µM | - | 0 | - | -
COc1ccc(C(=O)Nc2nncs2)cc1S(=O)(=O)N1CCOCC1 | 0 | 0 | 0 | 0 | 56.2µM | 0
CC(C)(C)NC(=S)NCCc1ccccc1 | 0 | 0 | 0 | 0 | 45µM | 0
COc1ccc(NC(=O)CCS(=O)(=O)c2nc(-c3ccc4c(c3)OCO4)cc(C(F)(F)F)n2)cc1OC | 0 | 0 | - | 0 | 11µM | -
O=C(Oc1ccc(/C=N/NC(=O)c2ccco2)cc1)c1ccccc1 | 0 | 0 | 0 | 0 | 0 | -
O=S(=O)(NNc1ncc(C(F)(F)F)cc1Cl)c1ccc(F)cc1F | - | ? | 0 | 0 | - | -
CC1=[N+](CC(=O)c2ccccc2)CCn2cccc21 | 0 | 0 | 0 | 0 | 31.6µM | 0
Cc1ccc(NC(=O)C2CCCN(S(=O)(=O)c3cn(C(C)C)cn3)C2)c(C)c1 (centres undefined) | 0 | 0 | - | 0 | 0 | -
O=C1c2ccccc2-c2onc3c(N4CCN(C5CCCCC5)CC4)cc(NCCO)c1c23 | 32µM | ? | - | ? | 0 | -
Cc1cc(NC(=O)CSc2cn(CCNC(=O)c3ccccc3)c3ccccc23)no1 | 0 | 22µM | ? | 8.9µM | ? | 0
Cc1cc(C)n2c(Nc3ccc4c(c3)OCCO4)c(CCc3ccccc3)nc2n1 | - | - | 0 | - | - | 0
Cc1ccc(OCC(=O)NCCO)c(Br)c1 | 0 | 0 | 0 | 0 | 0 | 0
O=C(NCC1CCCO1)C1CCN(CC2CCCCC2)CC1 (centres undefined) | ? | 35µM | 0 | 0 | ? | 0
CC(C)Oc1ccc(C(CCN)C2CCCCC2)cc1 (centres undefined) | 50µM | 22µM | 0 | 79µM | 16µM | 0
CC1(c2ccccc2)NC(=O)N(CC(=O)Nc2ccc([N+](=O)[O-])cc2)C1=O (centres undefined) | 0 | 0 | 0 | 0 | 0 | 0
CCn1c(=O)cc(SCC(=O)Nc2ccc(C)c(F)c2)c2ccccc21 | 0 | 0 | - | 0 | 0 | -
CC1=C(C(=O)Nc2ccccc2C)C(c2ccc[nH]2)n2ncnc2N1 (centres undefined) | 50.1µM | 56.2µM | - | 0 | 0 | -
CC(=O)Nc1ccc(NC(=O)COC(=O)c2ccccn2)cc1 | 50.1µM | 0 | 0 | 0 | 44.7µM | 0
CCOC(=O)c1nn(-c2ccc(C)c(C)c2)c(=O)c2c(N)scc12 | 56µM | 22µM | 0 | 0 | 2µM | 0
CN(Cc1ccccc1)C(=O)CN1CCN(S(=O)(=O)c2ccc(Cl)c(Cl)c2)CC1 | 0 | 0 | 0 | 0 | ? | 0
CN(C)c1ccc2nc3ccc(=O)cc-3sc2c1 | - | - | ? | - | - | 0
COc1ccc(N2CCN(C(=O)c3cc(N4C(=O)C5C6CCC(C6)C5C4=O)ccc3Cl)CC2)cc1 (centres undefined) | ? | 0 | 0 | 0 | 40µM | 0
SMILES | BAZ2B block | JMJD2A Tudor inh | Six1-Eya2 inh | HP1b binding inh | G9a block | CtBP-E1A blk
Cc1ccccc1NC(NC(=O)c1cccnc1)C(Cl)(Cl)Cl (centres undefined) | 0 | 0 | 0 | 0 | 0 | 0
COc1ccc(Sc2ccc(/C=C3\C(=O)NN(c4ccccc4)C3=O)o2)cc1 | 8.9µM | ? | 0 | 0 | 10µM | 0
COC(=O)c1ccc2[nH]c3c(c2c1)CC(C)CC3 (centres undefined) | 25.1µM | ? | 0 | 0 | - | -
CSc1ccc(CCNC(=O)CCCn2c(=O)c3cccn3c3ccccc32)cc1 | 0 | ? | - | 0 | 14.1µM | -
C/C(=N\Nc1nnc2c3ccccc3n(C)c2n1)c1ccc(C)o1 | 0 | ? | 0 | 0 | 0 | 0
CCCCCc1cc(=O)oc2c(C(CCN3CCCC(C)C3)c3ccc(N(C)C)cc3)c(OC)cc(OC)c12 (centres undefined) | 11µM | 25µM | ? | 25µM | 0[12.7 µM] | -
COc1ccc(NC(=O)c2ccc3nc[nH]c3c2)c(OC)c1 | ? | 0 | 0 | 0 | 0 | 0
CCOc1ccc(/C=C/C(=O)OCC(=O)NCCc2ccc(OCC)c(OCC)c2)cc1OC | 0 | 0 | 0 | 0 | 0 | 0
Cc1nc2cc(NCc3ccccc3O)ccc2n1Cc1ccccc1 | 20µM | 31.6µM | 0 | ? | - | 0
O=C(CN1C(=O)c2ccccc2C1=O)OCC(=O)c1ccc(F)cc1 | 0 | 0 | 0 | 0 | 50.1µM | 0
CCCN(CCC)CCNC(=O)C1CCN(c2nc3ccc(CC)cc3s2)CC1 | 0 | 0 | - | 0 | 0 | -
COc1cc(NC(=O)NC(C)c2c(-n3cccc3)sc3c2CCN(C)C3)cc(OC)c1 (centres undefined) | ? | ? | - | 0 | ? | -
COc1ccccc1CNc1ccc(-c2nc(C(C)C)no2)cc1[N+](=O)[O-] | 0 | 0 | - | 0 | 0 | -
CN(CC(=O)N1CCN(Cc2ccccc2)CC1)C(=O)Cc1ccc(Cl)c(Cl)c1 | - | 0 | 0 | 0 | - | 0
Cc1ccc(CSc2ccc(-c3ccco3)nn2)cc1 | 0 | 0 | 0 | 0 | 18µM | 0
c1ccc(-c2nnc(-c3ccccn3)s2)nc1 | ? | ? | 0 | 0 | 0 | 0
CN(/N=C/c1cc([N+](=O)[O-])ccc1O)c1ccccc1 | 0 | 0 | 0 | 0 | 0 | 0
CN1C(=O)c2oc3ccc(Br)cc3c(=O)c2C1c1ccncc1 (centres undefined) | 0 | - | - | - | 16µM | -
O=C(Nc1cc2c3c(c1)CC(=O)N3CCC2)C1CCCCC1 | 0 | 0 | 0 | 0 | 0 | 0
C[C@@H]1c2cccc(O)c2C(O)=C2C(=O)[C@@]3(O)C(O)=C(C(N)=O)C(=O)[C@@H](N(C)C)[C@@H]3[C@@H](O)[C@@H]21 | - | - | - | - | 0[12.7 µM] | -
COc1cc(CN2CCC(C(=O)NC3CCCC3)CC2)ccc1O | 32µM | ? | 0 | ? | ? | 0
Cc1cc(C)cc(OCc2cc(=O)n3c(-c4ccccc4)csc3n2)c1 | 79.4µM | ? | - | 0 | 0 | -
COC(=O)COc1ccc(C2Nc3c(Cl)ccc(C(=O)O)c3C3C=CCC32)cc1 (centres undefined) | 50µM | 45µM | ? | ? | 13µM | 0
Cc1nc(C)c(C(=O)NNS(=O)(=O)c2ccc([N+](=O)[O-])cc2)s1 | 0 | 2µM | 0 | 0 | 7.9µM | 0
O=C(N=C1SC2CS(=O)(=O)CC2N1Cc1ccccc1)C1CCCCC1 (centres undefined) | 0 | 0 | 0 | 0 | 0 | 0
Cc1cccc2sc(NC(=O)CSc3nnnn3C)nc12 | ? | 0 | 0 | 0 | - | 0
CC(C)OC(=O)c1ccccc1C(=O)c1ccc(N)c([N+](=O)[O-])c1 | 0 | 0 | 0 | 0 | 12.6µM | 0
O=C(OCC(=O)N1CCc2ccccc2C1)c1ccc(N2CCOCC2)c([N+](=O)[O-])c1 | 0 | 0 | 0 | 0 | 40µM | 0
Cc1ccc(S(=O)(=O)Nc2ccc3cn[nH]c3c2)cc1 | 0 | 0 | 0 | 0 | 0 | -

Screening data from PubChem BioAssay.
